PubChem BioAssay (Tox21)
Results filed as inconclusive are left out. Where a call stands in place of a potency, no number is given. The source made the active and inactive calls. Unless noted, calls come from the whole dose curve; as a rule, active = well fitted curve in the direction sought with a large enough effect in the repeat runs; inconclusive = weak or mixed curves; inactive = no such curve, though single readings can be large; an effect the other way counts as inactive or inconclusive.

How the values were obtained:
[1] = qHTS assay to identify small molecule antagonists of the estrogen related receptor (ERR) signaling pathway from Tox21 library - cell viability counter screen (AID 1224834); note: nearly all actives have a fitted effect of over 30% in size
Outline: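 After 17.5 h of compound exposure at 37 C, ERR cells are incubated with CellTiter-Fluor for 30 min and fluorescence intensity serves as the viability measure.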

[2] = biological target: Luciferin 4-monooxygenase (Photinus pyralis) (UniProt P08659); assay: qHTS assay to identify small molecule inhibitors of firefly luciferase (AID 1224835); note: nearly all actives have a fitted effect of over 25% in size; note: potency is the fitted concentration of half-maximal effect
Outline: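 Biochemical qHTS: compounds run as interplate titrations against purified firefly enzyme, with D-luciferin and ATP each at its KM concentration. Light output recorded by CCD imaging.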

[3] = qHTS assay to identify small molecule agonists of the constitutive androstane receptor (CAR) signaling pathway - cell viability counter screen (AID 1224836); note: series mostly up to about 92 µM; nearly all actives have a fitted effect of over 45% in size
Outline: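 Cells were seeded and incubated 4 hrs. Compounds were added across 15 concentrations together with PK11195 at 0.75 uM final. Plates were incubated 23 hrs at 37 C. CellTiter-Fluor was added and fluorescence measured.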

[4] = qHTS assay to identify small molecule antagonists of the constitutive androstane receptor (CAR) signaling pathway - cell viability counter screen (AID 1224837); note: series mostly up to about 92 µM; nearly all actives have a fitted effect of over 45% in size
Outline: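 Counter screen run in HepG2-CYP2B6-hCAR cells: 4 hr settle, compound titration (15 concentrations) with 50 nM CITCO, 23 hr at 37 C/5% CO2, CellTiter-Fluor fluorescence.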

[5] = biological target: Nuclear receptor subfamily 1 group I member 3 (Homo sapiens) (UniProt Q14994); assay: qHTS assay to identify small molecule antagonists of the constitutive androstane receptor (CAR) signaling pathway (AID 1224838);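 note: HepG2 cells stably expressing hCAR with CYP2B6 luciferase reporter stimulated by CITCO; nearly all actives have a fitted effect of over 40% in size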
Outline: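 Cell line: HepG2 double-stable for hCAR and CYP2B6-2.2kb reporter. Agonist: CITCO, 50 nM final. Compounds: 15 concentrations, 24 h, 37 C. Detection: ONE-Glo luminescence.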

[6] = biological target: Nuclear receptor subfamily 1 group I member 3 (Homo sapiens) (UniProt Q14994); assay: qHTS assay to identify small molecule agonists of the constitutive androstane receptor (CAR) signaling pathway (AID 1224839); note: nearly all actives have a fitted effect of over 15% in size; note: potency is the fitted concentration of half-maximal effect
Outline: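 Cells were plated and incubated 4 hrs, then dosed with compounds at 15 concentrations. PK11195 was added to 0.75 uM final. After 24 hrs at 37 C, luciferase luminescence was measured.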

[7] = qHTS assay to identify small molecule antagonists of the estrogen related receptor signaling pathway with the pleiotropic PPARgamma coactivator (PGC) from Tox21 10K library - cell viability counter screen (AID 1224840; active = well fitted cell-killing curve with a large enough effect in the repeat runs, not every such curve was filed as active; note: nearly all actives have a fitted effect of over 40% in size)
Outline: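 Following seeding of 2,000 PGC/ERR cells/well and 6 hours' incubation, test compounds were delivered in DMSO. The plates then sat 17.5 hours at 37 C before a fluorogenic live-cell protease reagent (CellTiter-Fluor) was read after 30 min.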

[8] = qHTS assay to identify small molecule antagonists of the estrogen related receptor signaling pathway with the pleiotropic PPARgamma coactivator (PGC) from Tox21 10K library (AID 1224841; call rule not given here; note: actives are mostly falling curves and most rising ones were filed inactive; nearly all actives have a fitted effect of over 50% in size; note: potency is the fitted concentration of half-maximal effect)
Outline: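 qHTS antagonist format: PGC/ERR cells, 2k/well, compound in DMSO by pin transfer after 6 h attachment, 18 h treatment at 37 C, One-Glo luminescence read at 30 min.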

[9] = qHTS assay to identify small molecule agonists of the estrogen related receptor signaling pathway with the pleiotropic PPARgamma coactivator (PGC) from Tox21 10K library (AID 1224842); note: nearly all actives have a fitted effect of over 15% in size; note: potency is the fitted concentration of half-maximal effect
Outline: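 PGC/ERR reporter cell line, 2,000 cells per well, incubated 6 h at 37 C before 23 nL compound in DMSO was added. After 18 h at 37 C, One-Glo luminescence read following 30 min at room temperature.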

Nuclear receptor subfamily 1 group I member 3 (Homo sapiens), sequence (Q14994 whole entry, looked up): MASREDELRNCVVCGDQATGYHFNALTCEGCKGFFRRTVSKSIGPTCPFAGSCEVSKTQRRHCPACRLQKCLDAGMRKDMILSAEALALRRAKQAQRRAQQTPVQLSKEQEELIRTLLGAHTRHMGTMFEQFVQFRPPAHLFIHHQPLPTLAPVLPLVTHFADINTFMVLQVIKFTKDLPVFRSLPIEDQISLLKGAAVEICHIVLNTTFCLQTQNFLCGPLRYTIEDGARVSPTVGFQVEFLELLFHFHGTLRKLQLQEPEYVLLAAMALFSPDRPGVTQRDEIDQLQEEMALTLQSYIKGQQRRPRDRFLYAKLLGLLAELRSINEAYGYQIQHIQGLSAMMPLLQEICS
Luciferin 4-monooxygenase (Photinus pyralis), sequence (P08659 whole entry, looked up): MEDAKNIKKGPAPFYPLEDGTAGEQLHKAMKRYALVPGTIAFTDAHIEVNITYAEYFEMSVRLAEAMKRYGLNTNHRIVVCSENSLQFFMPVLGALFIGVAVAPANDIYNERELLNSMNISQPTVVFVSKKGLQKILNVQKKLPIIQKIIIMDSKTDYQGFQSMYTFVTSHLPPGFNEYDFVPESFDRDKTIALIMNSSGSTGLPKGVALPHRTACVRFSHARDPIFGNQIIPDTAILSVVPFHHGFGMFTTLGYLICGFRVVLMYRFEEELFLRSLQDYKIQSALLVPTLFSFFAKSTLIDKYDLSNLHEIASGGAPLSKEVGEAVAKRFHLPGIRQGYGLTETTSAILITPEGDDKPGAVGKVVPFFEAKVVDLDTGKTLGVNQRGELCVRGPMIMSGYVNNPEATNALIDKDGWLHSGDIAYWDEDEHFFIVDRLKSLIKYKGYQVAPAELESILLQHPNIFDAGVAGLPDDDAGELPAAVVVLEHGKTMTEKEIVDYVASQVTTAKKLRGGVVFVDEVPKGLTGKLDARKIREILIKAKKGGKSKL

Row | Compound | Potency [1] | Potency [2] | outcome [3] | outcome [4] | Potency [5] | Potency [6] | outcome [7] | Potency [8] | Potency [9]
1 | CO[Si](OC)(OC)OC | inactive | inactive | inactive | inactive | inactive | inactive | inactive | – | –
2 | OCCCCCCO | inactive | inactive | inactive | inactive | inactive | inactive | inactive | – | –
3 | CC1=CC(=O)CCC1 | inactive | inactive | inactive | inactive | inactive | inactive | inactive | – | –
4 | CC(C)CCCC(C)CCCC(C)CCCCC(C)CCCC(C)CCCC(C)C (configuration not stated) | inactive | inactive | inactive | inactive | inactive | inactive | inactive | – | –
5 | C#CC(O)C(CC)CCCC (configuration not stated) | inactive | inactive | inactive | inactive | inactive | inactive | inactive | – | –
6 | COc1cc(C)cc(O)c1 | inactive | inactive | inactive | inactive | inactive | inactive | inactive | – | –
7 | O=c1[nH]c(=O)n([C@H]2O[C@H](CO)[C@@H](O)[C@@H]2O)cc1/C=C\Br | inactive | inactive | inactive | inactive | inactive | inactive | inactive | – | –
8 | C=C(C)C(=O)OCCC(C)OC(=O)C(=C)C (configuration not stated) | inactive | inactive | inactive | inactive | inactive | inactive | inactive | inactive | inactive
9 | O=S(=O)(O)c1ccccc1O | inactive | inactive | inactive | inactive | inactive | inactive | inactive | – | inactive
10 | CCCCCCCCCCCCCCC | inactive | inactive | inactive | inactive | inactive | inactive | inactive | – | inactive
11 | CC(C)c1ccc2oc3nc(N)c(C(=O)O)cc3c(=O)c2c1 | inactive | 275 nM (active) | inactive | inactive | inactive | 841 nM (active) | inactive | – | 1330 nM (active)
12 | NC(=O)c1ncn([C@@H]2O[C@H](CO)[C@@H](O)[C@H]2O)c1O | inactive | inactive | inactive | inactive | inactive | inactive | inactive | – | –
13 | OC[C@H]1O[C@@H]2O[C@H]3[C@H](O)[C@@H](O)[C@@H](O[C@H]4[C@H](O)[C@@H](O)[C@@H](O[C@H]5[C@H](O)[C@@H](O)[C@@H](O[C@H]6[C@H](O)[C@@H](O)[C@@H](O[C@H]7[C@H](O)[C@@H](O)[C@@H](O[C@H]8[C@H](O)[C@@H](O)[C@@H](O[C@H]9[C@H](O)[C@@H](O)[C@@H](O[C@H]1[C@H](O)[C@H]2O)O[C@@H]9CO)O[C@@H]8CO)O[C@@H]7CO)O[C@@H]6CO)O[C@@H]5CO)O[C@@H]4CO)O[C@@H]3CO | inactive | inactive | inactive | inactive | inactive | inactive | inactive | inactive | inactive
14 | CC/C=C\C#N | inactive | inactive | inactive | inactive | inactive | inactive | inactive | – | –
15 | CCN(CC)C(=O)c1ccc(O)c(OC)c1 | inactive | inactive | inactive | inactive | inactive | inactive | inactive | – | –
16 | O=c1[nH]c2ccccc2c(=O)n1CCCl | inactive | inactive | inactive | inactive | inactive | inactive | inactive | – | inactive
17 | COC(=O)[C@H]1[C@H]2C[C@@H]3c4[nH]c5cc(OC)ccc5c4CCN3C[C@H]2C[C@@H](OC(=O)COc2ccc(OC)cc2)[C@@H]1OC | inactive | inactive | inactive | inactive | inactive | inactive | inactive | inactive | inactive
18 | CCC(C)(C)C1CCC(OC)CC1 (configuration not stated) | inactive | inactive | inactive | inactive | inactive | inactive | inactive | inactive | inactive
19 | CC(C)CCCCCCN | inactive | inactive | inactive | inactive | inactive | inactive | inactive | – | –
20 | CCCCCCCCC=O | inactive | inactive | inactive | inactive | inactive | inactive | inactive | inactive | inactive
21 | COc1ccc(COC=O)cc1 | inactive | inactive | inactive | inactive | inactive | inactive | inactive | inactive | inactive
22 | CC1=CCC2C(C1)C2(C)C (configuration not stated) | inactive | inactive | inactive | inactive | inactive | inactive | inactive | – | –
23 | CCC(C)OC(=O)N1CCCCC1CCO (configuration not stated) | inactive | inactive | inactive | inactive | inactive | inactive | inactive | inactive | inactive
24 | CCCCCCOC(=O)c1ccccc1O | inactive | 17800 nM (active) | inactive | inactive | inactive | inactive | inactive | – | inactive
25 | CCCC=O | inactive | inactive | inactive | inactive | inactive | inactive | inactive | – | inactive
26 | CCCC(C)C(=O)O (configuration not stated) | inactive | inactive | inactive | inactive | inactive | inactive | inactive | 52300 nM (active) | inactive
27 | O=C(O)c1cccc(C(=O)O)n1 | inactive | inactive | inactive | inactive | inactive | inactive | inactive | – | inactive
